PrP UTR inh: suppresses PrP 5' UTR mRNA reporter expression. cell-based PrP 5' UTR mRNA reporter, plate reader. inhibition, % (test concentration not listed). actives 0.35% (n = 340,000). AID 488862; in the data active = inhibition above about 52%; note: 0 = median of the neutral control wells
PrPC TRFRET: inhibitors of human cell surface prion protein PrPC; inhibition, % at 13.8 µM; P04156; TR-FRET read-out; actives 0.43% (n = 370,000); in the data active = inhibition above about 24%; note: 0% = median of the test wells and 100% = reference compound wells
BJeLR viability: kills HRASV12-expressing BJeLR cells | BJeLR (HRASV12) viability, CellTiter-Glo ATP luminescence, 48 h | actives 0.17% (n = 300,000) | inhibition, % (no concentration beside the values); in the data active = inhibition above about 50%
MazEF act: MazEF (E. coli) toxin RNase activation | activation, % at 20 µM | FAM/BHQ RNA-DNA oligo cleavage fluorescence, 5 h | P0AE70 | actives 0.32% (n = 350,000); in the data active = activation above about 50%
Target sequence (P0AE70 whole entry, looked up): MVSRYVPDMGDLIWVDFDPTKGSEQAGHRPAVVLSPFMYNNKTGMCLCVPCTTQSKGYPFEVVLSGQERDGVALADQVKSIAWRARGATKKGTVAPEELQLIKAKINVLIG
* hit, by the source's call. The list is not random: actives were taken first. Their share in the collection is about 1.1%.

Screening Cc1cccc(C2=NN(c3ccc(Br)cc3)[C@@H](C(=O)N3CCOC3=O)[C@@H]2c2ccc(Cl)cc2)c1 returned PrP UTR inh -23 and MazEF act 129*.
CCN1CCN(c2cc(C)c3cc(NC(=O)c4ccc(C)c(C)c4)ccc3n2)CC1 was read as PrPC TRFRET -17, BJeLR viability 16 and MazEF act 59*.
`Cc1cccc(NC(=O)c2ccc(NCC3CCCO3)c([N+](=O)[O-])c2)n1` (stereo not drawn) gave PrP UTR inh -42, PrPC TRFRET -29, BJeLR viability 10 and MazEF act 7.
Screening COc1[nH]c(/N=C/c2ccccc2)c(C#N)c1C#N returned PrP UTR inh -15, PrPC TRFRET 0, BJeLR viability 2 and MazEF act 74*.
Screening CN(C)c1ccc(N=Cc2nc(-c3ccccc3)oc2OC(=O)c2cccc(Cl)c2)cc1 returned PrP UTR inh -107, PrPC TRFRET -2, BJeLR viability 2 and MazEF act 126*.
For CC(C)CNS(=O)(=O)CC1NCc2ccccc21 (stereo not drawn) the results were PrPC TRFRET 6.
For N#C/C(=C/c1ccco1)c1nc2ccccc2s1 the results were PrP UTR inh -65, PrPC TRFRET -22, BJeLR viability -7 and MazEF act 65*.
For O=C(c1cc(-c2cccs2)nc2ccccc12)N1CCN(c2ccccc2)CC1 the results were PrP UTR inh -22, PrPC TRFRET -4, BJeLR viability 4 and MazEF act -9.
For CCCCc1c(C)c(C#N)c2nc3ccccc3n2c1Cl the results were BJeLR viability 128*.
Screening O=C(COC(=O)C1CCN(S(=O)(=O)c2cccs2)CC1)c1cc2ccccc2o1 returned PrP UTR inh -8, PrPC TRFRET 6, BJeLR viability -9 and MazEF act 60*.
For COc1cc(/C=C2/C(=O)N(C)C(=S)N2C)ccc1OCc1cccc(F)c1 the results were PrP UTR inh -20, PrPC TRFRET -3, BJeLR viability -1 and MazEF act 66*.
`C#CCOCCOCCOCCNc1nc(N2CCN(C(=O)CCCCCCCCCCNC(=O)Cn3cc(C[C@@H](C)O)nn3)CC2)nc(N2CCN(C(=O)CCCCCCCCCCNC(=O)[C@@H](CCC(=O)O)n3cc(CCCCCN)nn3)CC2)n1` gave PrP UTR inh -17, PrPC TRFRET 3 and MazEF act 63*.
C(=N\NC1=Nc2cccc3cccc1c23)/c1ccccc1 was read as PrP UTR inh -197, PrPC TRFRET -6, BJeLR viability 2 and MazEF act 509*.
Screening COc1ccccc1NC(=O)/C(=N/OCc1ccc(F)cc1)C(C)=O returned PrP UTR inh -11, PrPC TRFRET -5, BJeLR viability -10 and MazEF act 75*.
`O=C(N/N=C\c1cccc(Cl)c1)c1n[nH]c2c1CCCC2` gave PrP UTR inh -125, PrPC TRFRET 13, BJeLR viability 16 and MazEF act 1.
`CCCCN(C)C(=O)c1cn(C(C)c2ccccc2)nn1` (stereo not drawn) gave PrPC TRFRET -1.
`COC(=O)c1cc2c(c3c4cc(OC)ccc4n(S(=O)(=O)c4ccc(OC)cc4)c13)C(=O)N(Cc1ccccc1)C2` gave PrPC TRFRET 4.
For CCCCCCCCN1C(=O)[C@@H](CC(=O)N2CCN(C(=O)C3CC3)CC2)C[C@@]2(C(=O)OC)C1=C[C@H](COCc1ccccc1)O[C@@H]2C the results were PrPC TRFRET -3.
C[C@@H]1CN([C@H](C)CO)S(=O)(=O)c2ccc(Br)cc2O[C@H]1CN(C)CC1CCOCC1 was read as PrPC TRFRET -5.
For COc1cccc(NC(=O)CSc2nc3ccccc3cc2Cc2ccccc2)c1 the results were PrP UTR inh -2, PrPC TRFRET 0, BJeLR viability -1 and MazEF act 7.
Screening COc1cc2c3nnc(-c4ccc(F)cc4)c-3cn(Cc3cccc(F)c3)c2cc1OC returned PrP UTR inh -9 and MazEF act 212*.
For CCOc1ccc(/C=N/NC(=O)c2[nH]c3ccc(C)cc3c2C)cc1 the results were PrP UTR inh -13, PrPC TRFRET 11, BJeLR viability 6 and MazEF act -4.
Screening CC1(C)OC(c2ccccc2)=C/C(=C/C=C2C(=O)NC(=S)NC2=O)O1 returned PrPC TRFRET -3, BJeLR viability -4 and MazEF act active.
CCOC(=O)c1[nH]c(C)c(C(=O)N2CCc3ccccc32)c1C was read as PrP UTR inh 50, PrPC TRFRET 2, BJeLR viability 52* and MazEF act 3.
For COc1cc(C=C2CN(C)C(=O)C2=O)ccc1O the results were PrPC TRFRET -4 and MazEF act -22.
O=C1SC(Cc2ccccc2)C(=O)N1c1ccccc1 (stereo not drawn) was read as PrPC TRFRET 8, BJeLR viability 89* and MazEF act 14.
CC(=O)c1c(C)[nH]c(C(=O)N2CCc3ccccc32)c1C was read as PrP UTR inh -11, PrPC TRFRET -3, BJeLR viability 0 and MazEF act -2.
`CCOc1cc2c(C#N)c(N3CCCCC3)nc(N)c2c(N)n1` gave PrPC TRFRET 5, BJeLR viability -18 and MazEF act 34.
`Oc1ccc(Cl)cc1C1=Nc2ccccc2N=C(c2ccco2)C1` gave PrP UTR inh -13, PrPC TRFRET -2, BJeLR viability -2 and MazEF act 113*.
Screening CC[C@]12c3[nH]c4cc(-c5ccco5)ccc4c3CCN1C(=O)[C@@H](CC(=O)NCCCN(C)C)C[C@@H]2C(=O)N1CCN(C(=O)c2ccco2)CC1 returned PrP UTR inh -31, PrPC TRFRET 4 and MazEF act 53*.
Screening CCOC(=O)C1=CCN(S(=O)(=O)c2ccccc2Br)C1c1ccc(Cl)cc1 (stereo not drawn) returned PrPC TRFRET 12.
Oc1ccc(Nc2nc(-c3ccc(O)cc3)cs2)cc1 was read as PrP UTR inh -73, PrPC TRFRET -8, BJeLR viability -16 and MazEF act 78*.
For CNS(=O)(=O)c1cc(Cl)ccc1Sc1ccccc1C(=O)O the results were PrP UTR inh -58, PrPC TRFRET 0, BJeLR viability -4 and MazEF act -1.
For Nc1ccc(-c2cc3ccccc3oc2=O)cc1 the results were PrP UTR inh 85*, PrPC TRFRET -24, BJeLR viability 7 and MazEF act 4.
Screening Cc1cc(=O)n2c3c(c4c(cc13)c(CN(C)C)cc(=O)n4C)OC2 returned PrP UTR inh -9, PrPC TRFRET 40* and MazEF act 1.
Cc1ccc(C2=NN(C(=O)CCl)C(c3ccco3)C2)o1 (stereo not drawn) was read as PrP UTR inh -4, PrPC TRFRET -8, BJeLR viability 87* and MazEF act -19.
O=C(Nc1ccc2nn(-c3ccccc3)nc2c1)c1ccc2c(c1)OCCO2 was read as PrP UTR inh -11, PrPC TRFRET -1, BJeLR viability 6 and MazEF act 8.
`CC(C)[C@H](NS(=O)(=O)c1ccc(F)cc1F)C(=O)N1CCC[C@H]1C(=O)NCc1ccccc1` gave PrPC TRFRET 10.
For COc1ccc(S(=O)(=O)N2CCCCCC2)c2ccccc12 the results were PrPC TRFRET 3.

Assay outcomes as filed in PubChem.
